PubChem BioAssay AID1531 (NMMLSC, 2009)
Out of some 290,000 compounds screened, about 3,300 (1.1%) were called active. The full list was thinned out, with actives kept by preference. Values without a mark were called inactive. No stated cut-off is given here; in the data, active means binding response below about 67% or above about 130%; inconclusive means no clear call, values can overlap the other calls; inactive means in between.

Molecular target: Mitogen-activated protein kinase kinase kinase 2 (Homo sapiens) (UniProt Q9Y2U5)
Experiment: wildtype MEKK2 PB1-MEK5 interaction, increase or decrease – biochemical, multiplex bead flow cytometry, Alexa488-MEK5, primary screen (AID 1531)
Details: Alexa488-MEK5 binding to MEKK2 WT, at 10 µM, actives lie on both sides

Row | SMILES | binding response (% of control)
1 | CCCc1cc(=S)n2c([nH]c3ccccc32)c1C#N | -3% [inhibitor] (active)
2 | CC(=O)Nc1ccc(C(=O)Nc2nc(-c3cc(C)n(Cc4ccccc4)c3C)cs2)cc1 | 107%
3 | Cc1c(C(=O)NC2CCCCC2)oc2ccccc12 | 108%
4 | CC(Sc1nnc(-c2ccccc2F)n1C1CC1)C(N)=O (centres undefined) | 104%
5 | COc1ccc(CNC(=O)c2ccc(Br)s2)cc1OC | 96%
6 | CCOc1cc2ccccc2cc1C(=O)Nc1ccccn1 | 108%
7 | O=C(Nc1cccc(-c2nc3ccccc3[nH]2)c1)c1ccc(C(=O)Nc2cccc(-c3nc4ccccc4[nH]3)c2)cc1 | 63% [inhibitor] (active)
8 | Cc1cccc(C)c1NC(=O)N1CC(C)OC(C)C1 (centres undefined) | 107%
9 | COc1ccccc1N1CCN(CCCCOc2ccc(F)cc2)CC1 | 135% (active)
10 | O=C(NC1CCN(Cc2ccccc2)CC1)c1ccc(Oc2cc(Cl)cc(Cl)c2)o1 | 142% (active)
11 | CC(C)c1ccc2oc(=O)cc(CN3CCN(Cc4ccccc4)CC3)c2c1 | 115%
12 | Cc1cc(Br)ccc1NC(=S)NC1CCCC1 | 94%
13 | Cc1ccc2c(c1)C1CN(C)CCC1N2C(=S)Nc1ccc(OC(F)F)cc1 (centres undefined) | 118%
14 | CCOCCCn1c(SCC(=O)Nc2cc(OC)ccc2OC)nc2ccccc2c1=O | 105%
15 | Cc1c(C)c2ccc(OCC(=O)N3CCN(c4cccc(Cl)c4)CC3)cc2oc1=O | 92%
16 | Cc1c(CCOC(=O)c2cc([N+](=O)[O-])ccc2Cl)sc[n+]1CCCCS(=O)(=O)[O-] | 97%
17 | O=[N+]([O-])c1ccc(N=Cc2c(O)ccc3ccccc23)cc1 | 95%
18 | Cc1ccc(-c2nn(-c3ccccc3)cc2CN(Cc2ccccc2)C(=O)CCC(=O)O)o1 | 97%
19 | CCN(CC)CCOc1ccc2c(c1)C(=NNC(=O)c1ccccn1)c1cc(OCCN(CC)CC)ccc1-2 | 191% (active)
20 | CC(C)(C)Oc1ccccc1Nc1nc(NCCO)nc(N2CCCC2)n1 | 103%
21 | O=C(NCCc1ccc(Cl)cc1Cl)c1cc([N+](=O)[O-])c[nH]c1=O | 96%
22 | C#CCOCCOCCOCCNc1nc(N2CCN(C(=O)[C@H](CCC(=O)O)n3cc(C(N)CO)nn3)CC2)nc(N2CCN(C(=O)[C@H](Cc3ccc(O)cc3)n3cc(C(N)[C@H](C)CC)nn3)CC2)n1 (some centres undefined) | 108%
23 | COc1ccc(C2CC(c3cccs3)=NN2c2nc(C)c(C(C)=O)s2)cc1OC (centres undefined) | 63% [inhibitor] (active)
24 | CC(Sc1nc2cc(Cl)ccc2s1)C(=O)Nc1ccc2c(c1)OCO2 (centres undefined) | 78%

Row | SMILES | binding response (% of control)
25 | COc1ccc(CC(=O)Nc2cc(S(=O)(=O)N3CCCCC3)ccc2N2CCN(C)CC2)cc1 | 103%
26 | COc1ccc(C2CC(=O)Nc3cc(C)c(C)cc32)c(OC)c1OC (centres undefined) | -2% [inhibitor] (active)
27 | COc1ccc(Cn2c(-c3ccc(Cl)cc3)c[n+]3ccccc23)cc1 | 112%
28 | Cc1ccc(N(CCC(=O)O)S(=O)(=O)c2cccc(C(F)(F)F)c2)cc1 | 4% [inhibitor] (active)
29 | C=CCOc1ccccc1NC(=O)CN1C(=O)CNC1=O | 106%
30 | Cc1cccc(NC(=O)c2ccc(S(=O)(=O)N(C)CC3CCCO3)cc2)c1C (centres undefined) | 99%
31 | CS(=O)(=O)N(CC(=O)N1CCN(Cc2ccccc2)CC1)c1ccc2c(c1)OCCO2 | 103%
32 | COc1cccc(CN(C)CC(O)COC(c2ccccc2)c2ccccc2C)c1 (centres undefined) | 150% (active)
33 | O=C(N/N=C\c1cc2c(cc1Cl)OCO2)c1ccc(Br)s1 | 103%
34 | O=C(NC1CC1)C1=C[C@H](c2coc3ccccc3c2=O)C[C@H](OCCCCO)O1 | 108%
35 | COc1ccc(CNC(=O)C2CCN(S(C)(=O)=O)CC2)cc1 | 42% [inhibitor] (active)
36 | CCC(Cc1ccccc1)NS(=O)(=O)c1ccc2c(c1)NC(=O)CS2 (centres undefined) | 102%
37 | CCOC(=O)c1cccc(NC(=O)c2ccc(F)cc2F)c1 | 105%
38 | Cc1ccc(C)c(NS(=O)(=O)c2c(C)[nH]c(C)c2C(=O)N2CCCCC2)c1 | 103%
39 | CCN(CC)CCn1cnc2c1c(=O)[nH]c(=O)n2Cc1ccccc1 | 104%
40 | CC(C)[C@H](NC(=O)N1CCn2c1nc1ccccc12)C(=O)NC1CC1 | 101%
41 | CCOC(=O)C1(Cc2ccccc2C(F)(F)F)CCN(C(=O)c2cc(C)n(C)n2)CC1 | 91%
42 | CC1=NN(Cc2ccccc2)C(=O)/C1=C/c1ccc(N(C)C)cc1 | 109%
43 | COc1ccc(-c2ccc(CNCCCN3CCOCC3)o2)cc1Cl | 106%
44 | CC(C)CNS(=O)(=O)c1ccc(C(=O)Nc2ccc3c(c2)OCO3)cc1 | 103%
45 | CC(NC(=O)C1CCCN(S(=O)(=O)c2ccc(-n3cnnn3)cc2)C1)c1ccc(F)cc1 (centres undefined) | 108%
46 | Cc1ccc(S(=O)(=O)N2CCN(C(=O)CSc3cc(C)ccc3C)CC2)c(C)c1 | 104%
47 | COc1cc(Br)c(-c2sc(Nc3ccccc3)n[n+]2-c2ccccc2)cc1OC | 152% (active)
48 | Cc1cc(C)c(OCC(=O)N(Cc2cccs2)C2CCS(=O)(=O)C2)c(C)c1 (centres undefined) | 101%

Row | SMILES | binding response (% of control)
49 | O=C(NC1CCCC1)C1CCN(C(=O)Nc2cccc(Cl)c2)CC1 | 110%
50 | COC(=O)c1[nH]c2ccccc2c1NC(=O)CN1CCCc2ccccc21 | -2% (active)
51 | O=C(CN1CCN(c2ccccn2)CC1)Nc1ccc(Br)cc1 | 109%
52 | CN=C1SC(C(=O)O)CC(=O)N1C (centres undefined) | 3% (active)
53 | O=C1c2ccccc2S(=O)(=O)c2cc(N3CCN(c4ccccn4)CC3)ccc21 | 97%
54 | O=C(NCc1ccccc1Cl)c1csc2c1CCCCC2 | 93%
55 | C#CCOCCOCCOCCNc1nc(N2CCN(C(=O)[C@H](C(C)C)n3cc(CCO)nn3)CC2)nc(N2CCN(C(=O)[C@H](C(C)C)n3cc(CCO)nn3)CC2)n1 | 97%
56 | CC(C)(C)n1nc(Cc2cccc3ccccc23)c(C#N)c1N | 98%
57 | COc1ccc(CC(=O)N/N=C(\C)c2ccccn2)cc1 | 99%
58 | CC(C)(C)NC(=O)c1ccc(Cn2cc(C(F)(F)F)ccc2=O)cc1 | 101%
59 | O=C(O)CSc1nnc(-c2ccc3c(c2)OCO3)n1-c1ccccc1 | 102%
60 | Cn1cc(CCC(=O)NC2CC2)c2ccccc21 | 96%
61 | COc1ccc(CNC(=O)[C@@H]2CC=C[C@@H]3CCN(C4CC4)C(=O)[C@@H]32)cc1 | 98%
62 | O=C(CCN1CCc2ccccc2C(O)(c2ccccc2)C1)c1ccc2c(c1)OCCO2 (centres undefined) | 103%
63 | CN(Cc1ccccc1)C(=O)C(=O)c1cn(CC(=O)N2CCCC2)c2ccccc12 | 106%
64 | Cc1cccc2sc(N(CCCN(C)C)C(=O)CCS(=O)(=O)c3ccccc3)nc12 | 119%
65 | Cc1cccc(N(C(=O)c2sc(C)nc2C)C(C(=O)NCC2CCCO2)c2ccccc2)c1 (centres undefined) | 106%
66 | COc1ccc2c(c1)CCNC2Cc1ccc(OC)c(O)c1 (centres undefined) | 96%
67 | COc1ccc(Nc2ncnc3sc(C)cc23)cc1 | 105%
68 | O=C(CN1CCN(S(=O)(=O)c2cc(Cl)ccc2Cl)CC1)c1ccc(O)c(O)c1 | 97%
69 | COC(C/C=C/C(=O)[C@@H](C)OCc1ccccc1)OC | 99%
70 | Cc1ccc(-c2nc3ccccc3[nH]2)cc1NC(=O)c1sc2ccccc2c1Cl | 98%
71 | Cc1cc(NC(=O)COc2ccc(Cl)cc2Cl)n(CCC#N)n1 | 88%
72 | COc1ccccc1C(=O)NCc1nnc(SC(C)C(=O)Nc2nccs2)n1C (centres undefined) | 105%

Row | SMILES | binding response (% of control)
73 | CN1C(=O)/C(=C/c2ccc(C(=O)NC3CCCC3)cc2)Oc2ccccc21 | 99%
74 | Cc1ccc(N2C(=O)CC(N3CCSCC3)C2=O)c(C)c1 (centres undefined) | 62% [inhibitor] (active)
75 | CCN1/C(=C/c2ccc3ccc(C)cc3[n+]2CC)Sc2ccccc21 | 74%
76 | Cc1nc2sccn2c(=O)c1S(=O)(=O)NCCc1ccccc1 | 99%
77 | Cc1cccc(CCNC(=O)Cn2ncc3c([nH]c4ccc(C)cc43)c2=O)c1 | 96%
78 | O=C(CN1C(=O)c2cccnc2Oc2ccc(Cl)cc21)Nc1ccc(F)cc1 | 50% [inhibitor] (active)
79 | Nc1ccc(S(=O)(=O)Nc2nccc(/C=C/c3ccc(Br)s3)n2)cc1 | 93%
80 | O=C1/C(=C\c2ccsc2)NC(=S)N1c1ccccc1 | 87%
81 | CC(C)C[C@H](NC(=O)C1CCC(CNC(=O)[C@@H]2CCCN2C(=O)OC(C)(C)C)CC1)C(=O)O (some centres undefined) | 103%
82 | COCCNc1cc(-c2ccccc2)nc2cc(-c3cccc(F)c3)nn12 | 118%
83 | COC(=O)c1cc(NC(=O)c2ccco2)ccc1N1CCOCC1 | 99%
84 | CCCN1CCN(C(=O)CCCNC(=O)c2ccc(Cl)cc2)CC1 | 100%
85 | CC(C)(C)c1nnc(NC(=O)C2c3ccccc3Oc3ccccc32)s1 | 39% [inhibitor] (active)
86 | Cc1cc(OCC(=O)Nc2c(C)n(C)n(-c3ccccc3)c2=O)ccc1[N+](=O)[O-] | 97%
87 | CCn1ccnc1CN(C)C(=O)c1ccc2nc(Cc3ccc(OC)cc3)oc2c1 | 103%
88 | Cc1cc(-c2csc(N)n2)c(C)n1Cc1ccccc1 | 89%
89 | Cc1c(NC(=O)CSc2cccc3cccnc23)c(=O)n(-c2ccccc2)n1C | 99%
90 | COCCNC(=O)CSc1nc2sccc2c(=O)n1-c1ccccc1 | 101%
91 | O=C(/C=C/c1ccc(OCc2c(F)cccc2Cl)cc1)N1CCOCC1 | 74%
92 | Cn1c(C(=O)N2CCCC(C(=O)NCc3ccccc3)C2)cc2sccc21 (centres undefined) | 102%
93 | CN(Cc1ccccc1)CC(O)COc1ccc(CNCc2cc3ccccc3s2)cc1 (centres undefined) | 138% (active)
94 | Cc1cccc(-c2ncc(CN3CCC(CO)(CCCc4ccccc4)CC3)cn2)c1 | 163% (active)
